# Assay results from paper PMC4336329 (PLoS ONE, 2015).
# About 14,000 (4.5%) of roughly 310,000 compounds showed an effect of 50% or more. The effect is printed as a negative number. This excerpt belongs to a sample that is enriched for strong results.
# Target: human ether-à-go-go-related gene (hERG) potassium channel (human, UniProt Q12809)
# Assay: primary screen, population patch clamp on CHO cells stably expressing hERG; higher = less effect of the substance
# 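Note: peak tail current of the secondary pulse compared with the same well before compound.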
# Sequence of human ether-à-go-go-related gene (hERG) potassium channel (Q12809 whole entry, looked up): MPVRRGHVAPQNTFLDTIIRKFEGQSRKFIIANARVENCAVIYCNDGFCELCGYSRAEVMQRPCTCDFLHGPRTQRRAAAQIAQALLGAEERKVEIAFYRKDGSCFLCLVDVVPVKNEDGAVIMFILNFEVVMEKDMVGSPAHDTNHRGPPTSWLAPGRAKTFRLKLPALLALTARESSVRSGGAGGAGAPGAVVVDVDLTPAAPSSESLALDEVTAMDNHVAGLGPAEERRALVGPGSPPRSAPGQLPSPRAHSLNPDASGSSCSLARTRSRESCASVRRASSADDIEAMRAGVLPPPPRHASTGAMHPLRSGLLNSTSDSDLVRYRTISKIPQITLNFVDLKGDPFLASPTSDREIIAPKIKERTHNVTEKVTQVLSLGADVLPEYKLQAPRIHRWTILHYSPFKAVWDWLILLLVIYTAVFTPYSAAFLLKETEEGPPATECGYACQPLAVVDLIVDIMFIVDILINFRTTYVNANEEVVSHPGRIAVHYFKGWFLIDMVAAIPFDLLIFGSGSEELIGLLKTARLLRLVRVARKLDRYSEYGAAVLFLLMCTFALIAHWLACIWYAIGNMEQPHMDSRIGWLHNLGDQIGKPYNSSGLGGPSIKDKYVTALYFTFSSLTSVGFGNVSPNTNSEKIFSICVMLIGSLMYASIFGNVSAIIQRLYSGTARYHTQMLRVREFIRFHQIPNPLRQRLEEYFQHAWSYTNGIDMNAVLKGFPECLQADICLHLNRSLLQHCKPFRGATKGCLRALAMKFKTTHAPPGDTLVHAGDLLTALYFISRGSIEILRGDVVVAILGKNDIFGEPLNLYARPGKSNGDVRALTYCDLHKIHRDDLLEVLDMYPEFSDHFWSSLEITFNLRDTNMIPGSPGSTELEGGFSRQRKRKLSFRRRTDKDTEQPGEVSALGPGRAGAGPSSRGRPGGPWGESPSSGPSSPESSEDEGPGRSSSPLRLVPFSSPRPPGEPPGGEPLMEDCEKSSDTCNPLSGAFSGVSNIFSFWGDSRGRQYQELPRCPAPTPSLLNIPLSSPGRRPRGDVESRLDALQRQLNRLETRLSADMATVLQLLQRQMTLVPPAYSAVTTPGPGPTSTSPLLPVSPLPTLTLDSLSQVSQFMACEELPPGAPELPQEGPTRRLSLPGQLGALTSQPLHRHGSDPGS
row,Compound,"hERG current change (%, negative = inhibition) at 10uM"
1,CCOC(=O)c1cn2nc(Oc3ccccc3)ccc2n1,-12.8%
2,COCC1CCN(C(=O)c2ccc3oc(Cc4ccccc4)nc3c2)C1 (stereo not drawn),-0.23%
3,CCOc1ccc(S(=O)(=O)N2CCN(Cc3ccc4c(c3)OCO4)CC2)cc1Cl,-8.94%
4,CCN1CCN(S(=O)(=O)c2ccc(Cl)c(C(=O)N(C)Cc3ccccc3)c2)CC1,-28.8%
5,COc1cccc(CC2(CO)CCCN(Cc3cc4ccccc4[nH]3)C2)c1 (stereo not drawn),-37.5%
6,Cc1ccc(NC(=O)c2cc([N+](=O)[O-])ccc2NCc2cccnc2)cc1,-82.7%
7,O=C(CCCN=C1NS(=O)(=O)c2ccccc21)OCc1cc([N+](=O)[O-])cc2c1OCOC2,-14.7%
8,CC1(C)CC2CC(C)(CN2C(=O)C23CCC(C)(C(=O)O2)C3(C)C)C1 (stereo not drawn),-8.69%
9,Cc1cc(C)c2cc(CN(CCO)C(=O)Nc3ccc(Cl)cc3)c(=O)[nH]c2c1,-1.76%
10,Cl.O=C(c1ccco1)N1CCN(CCOc2ccc(F)cc2)CC1,-47.4%
11,O=C(NCCN1CCN(C(=O)c2c(F)cccc2F)CC1)C(=O)Nc1ccc(Cl)cc1,-32.5%
12,CCN(CC(=O)Nc1c(F)cccc1F)C(=O)CSc1ccccc1,8.37%
13,CN1CCN(CCC(C#N)(c2ccccc2)c2ccccc2)CC1.Cl,-62.9%
14,O=[N+]([O-])c1ccc(Cl)cc1,10.9%
15,CSCCC(NS(=O)(=O)c1ccccc1F)C(=O)Nc1ccncc1 (stereo not drawn),-10.8%
16,CCn1nc(C(=O)NNC(=O)CCOc2cc(C)ccc2C)c2ccccc2c1=O,-77.6%
17,O=S(=O)(c1ccc(F)cc1)N1CCC2(CC1)OCCN2S(=O)(=O)c1cccs1,-10.9%
18,CS(=O)(=O)c1ccccc1C(=O)NC1CCCc2ccccc21 (stereo not drawn),66.1%
19,O=C(NCCCN1CCCC1=O)c1ccc(Cl)c(S(=O)(=O)N2CCCCC2)c1,-24.1%
20,COc1cc(NC(=O)c2ccnc(N)c2)cc(C(=O)Nc2cccc(C(F)(F)F)c2)c1,-31.3%
21,O=C(CN1CCN(C(=O)c2ccco2)CC1)Nc1cc(Cl)ccc1Cl,-60.1%
22,O=C(CCNS(=O)(=O)c1ccccc1)Nc1ccccc1,17.8%
23,N#CC1(NC(=O)CSc2nc3ccccc3s2)CCCCC1,-15.7%

row,Compound,"hERG current change (%, negative = inhibition) at 10uM"
1,COc1ccc(NC(=O)C(=O)N/N=C\c2ccc(CNC(=O)C(=O)Nc3ccc(C)c(C)c3)o2)c(OC)c1,9.12%
2,CC(C)Cn1c(N)c(C(=O)COC(=O)c2c(F)cccc2F)c(=O)n(C)c1=O,-16.7%
3,CC1CCCN(CC(O)COCc2ccccc2)C1.Cl (stereo not drawn),-1.07%
4,COc1ccc2[n-]c(S(=O)Cc3ncc(C)c(OC)c3C)nc2c1.COc1ccc2[n-]c(S(=O)Cc3ncc(C)c(OC)c3C)nc2c1.[Mg+2] (stereo not drawn) [49665950],16.3%
5,COCCCn1c(SCC(=O)Nc2cccc(C)n2)nnc1-c1ccco1,-69.3%
6,CCOC(=O)C1(Cc2cccc(F)c2)CCN(Cc2cn(CC)nc2C)CC1,-38%
7,Cc1cccc(C)c1NC(=O)CNC(=O)C(Cc1ccccc1)NC(=O)c1ccccc1 (stereo not drawn),13.5%
8,O=[N+]([O-])c1ccc(Cl)c(/C=N/N2CCN(Cc3ccccc3)CC2)c1,-1.74%
9,O=C(CN(C(=O)c1ccccc1Cl)N1C(=O)CCCC1=O)c1ccc(Cl)cc1,7.29%
10,O=C(CN1C(=O)NC2(CCc3ccccc32)C1=O)NCCc1ccccc1 (stereo not drawn),-6.43%
11,O=C(NCC1CCCCC1)c1cccc([N+](=O)[O-])c1,9.98%
12,CCCCC(c1nnnn1C1CCCC1)N1CCN(C2CCCCC2)CC1 (stereo not drawn),-69.8%
13,Cc1cc(NC(=O)c2noc3c2CCc2ccccc2-3)no1,11%
14,Oc1cccc(/C=N/c2c(-c3ccco3)nc3ccccn23)c1,6.9%
15,Cc1cc(N2CCN(C)CC2)nc2ccc(NC(=S)NCCN3CCc4ccccc4C3)cc12,-23.7%
16,Clc1ccc(-n2cc(-c3ccc(Br)cc3)[n+]3c2CCCCC3)cc1.[Br-],-49.4%
17,O=[N+]([O-])c1ccc(/C=N/NC2=NS(=O)(=O)c3ccccc32)cc1,-7.49%
18,O=c1oc(-c2ccc([N+](=O)[O-])cc2)nc2ccccc12,18.2%
19,CCN(CC)CCn1c2c(c(SCC(=O)Nc3nc(C)cs3)nc1=O)CCC2,-48.7%
20,CCOC(=O)Cn1c(=N)n(CCOc2ccc3ccccc3c2)c2ccccc21.Cl,-75.3%
21,CCCCCCSc1ccc([C@@H]2[C@H]3C(=O)N(CC)C(=O)[C@H]3[C@]3(C(=O)OC)CCCN23)cc1.O=C(O)C(F)(F)F,-7.59%
22,O=C(O)c1ccc(-c2sc(Nc3ccccc3)n[n+]2-c2ccc(F)cc2)cc1.[Cl-],2.83%
23,O=C(Nc1cc(Cl)cc(Cl)c1)C(NCCCO)c1ccccc1 (stereo not drawn),3.1%

row,Compound,"hERG current change (%, negative = inhibition) at 10uM"
1,O=C(CCC1=NS(=O)(=O)c2ccccc2N1)NC1CCCCCCC1,2.57%
2,CC(=O)Nc1ccc(S(=O)(=O)N2CCN(C(=O)Cc3ccccc3)CC2)cc1,-1.44%
3,CC(C)(C)c1ccc(C(=O)N2CCC(C(=O)NC3CCCCCC3)CC2)cc1,-40%
4,COc1ccccc1NC(=O)CN1CCN(c2ccccc2F)CC1,-18.4%
5,CCN(CC(=O)Nc1ccccc1OC)C(=O)c1ccc(N(C)S(=O)(=O)c2ccc(C)cc2)cc1,-62.2%
6,CCOC(=O)c1cc2sccc2n1CC(=O)N1CCN(C(=O)c2ccco2)CC1,-48.2%
7,CC(C)(O)C#Cc1ccc(C(=O)N2CCN(c3ccc(F)cc3)CC2)cc1,-11.4%
8,CCCC(=O)Nc1c2c(nn1-c1cccc(Cl)c1)CS(=O)(=O)C2,-53.4%
9,CC(OCC(O)CN(C)CCOc1ccccc1)c1ccc(Cl)cc1 (stereo not drawn),-43.5%
10,Cc1ccc(C)c(OCCC(=O)NCCc2ccc(Cl)cc2)c1,21.6%
11,Cc1ccccc1CC(=O)N1CCCC(CNC(=O)c2ccc(F)cc2)C1 (stereo not drawn),-2%
12,O=C(NC(=O)c1ccccc1)NC1(C(F)(F)F)OCCO1,2.65%
13,COc1ccccc1NC(=O)CCS(=O)(=O)c1ccccc1,12.7%
14,O=S(=O)(c1cccc2nonc12)N1CCN(c2cccc(Cl)c2)CC1,-4%
15,O=C(NC1CCCCC1)N1CCN(c2ccc([N+](=O)[O-])cc2)CC1,-92.4%
16,O=C1CCCc2ccccc2N1Cc1cccc(Cl)c1,-16.3%
17,O=C(c1ccccc1)N1CCN(c2ccc([N+](=O)[O-])c(NCc3ccco3)c2)CC1,-47.2%
18,CCOC(=O)c1ccc(NS(=O)(=O)c2c(C)[nH]c(C)c2C(=O)N2CCCCC2)cc1,7.73%
19,CCOC(=O)c1ccccc1NC1c2ccccc2C(=O)N1C1CCN(C(=O)OCC)CC1 (stereo not drawn),-56.4%
20,O=C(CCCN1C(=O)c2cccnc2Oc2ccc(Cl)cc21)N1CCCCC1,-9.27%
21,CCOC(=O)C1=C(c2ccccc2)Nc2ncnn2C1c1ccccn1 (stereo not drawn),13.6%
22,CC1(C)CC(=O)C2=C(C1)NC(=O)C21C(C(=O)OC(C)(C)C)=C(N)Oc2ccc(Br)cc21 (stereo not drawn),-13.1%
23,COc1cc(OC)c(OC)cc1CNCCc1ccc2c(c1)OCO2.O=C(O)C(=O)O,-8.77%

row,Compound,"hERG current change (%, negative = inhibition) at 10uM"
1,Cc1cc(S(=O)(=O)N2CCCC(C(=O)Nc3ccc(C(=O)O)cc3)C2)ccc1Cl (stereo not drawn),10.2%
2,CC(C)n1cc(CN2CCC(C(=O)Nc3cccc(-c4cccc(Cl)c4)c3)CC2)cn1,-85.1%
3,COc1ccc2c(c1)[nH]c1c(Cl)ncnc12,3.14%
4,CC1Cc2ccccc2N1C(=O)CN1CCC(n2nnc3cc(C(F)(F)F)ccc32)CC1 (stereo not drawn),-67.2%
5,COc1cccc(C2=CC(c3cccs3)n3nnnc3N2)c1 (stereo not drawn),14.5%
6,Nc1nc(NCCCN2CCOCC2)nc(Nc2ccc(Cl)cc2)c1[N+](=O)[O-],7.65%
7,Cc1ccc(C(=O)C(C)OC(=O)Cn2cnc3c2c(=O)n(C)c(=O)n3C)cc1 (stereo not drawn),-0.153%
8,OCC1(CCOc2ccccc2)CCN(Cc2ccc3c(c2)OCCO3)CC1,-75.1%
9,O=C(c1cccc([N+](=O)[O-])c1)n1nc(-c2ccccc2)nc1NCc1ccccc1,9.75%
10,Cc1cccc(C2(c3cccc(C)c3)CC2C(=O)NCC2CCCO2)c1 (stereo not drawn),-6.94%
11,CCOc1cccc2sc(N(CCN(C)C)C(=O)c3ccc4ccccc4c3)nc12.Cl,-51.5%
12,O=C(CSc1nc2cc(C(=O)O)ccc2c(=O)n1-c1ccc(F)cc1)Nc1ccc(F)c(F)c1F,1.54%
13,Cc1cc(C)n2nc(SCC(=O)N/N=C/c3ccccn3)nc2n1,3.74%
14,CCCCn1c(N)c(N(CC(C)C)C(=O)CSC(C)C(=O)Nc2cc(C)on2)c(=O)[nH]c1=O (stereo not drawn),9.14%
15,CCN1CCCC(CO)(Cc2ccccc2)C1 (stereo not drawn),13.3%
16,CN(C(=O)/C=C/c1ccc(F)cc1)C1CCCCC1,-22.6%
17,Cc1cccc(NC(=O)C2CCC(CNC(=O)[C@@H]3Cc4ccccc4CN3)CC2)c1 (stereo partly drawn),-2.36%
18,CCCNc1c(NS(=O)(=O)c2ccc(C)c(C)c2)c(=O)oc2ccccc12,-30.6%
19,COc1cccc(C(=O)N2CCN(Cc3ccccc3[N+](=O)[O-])CC2)c1,-14.5%
20,CCOc1cc(CNCCc2ccc(S(N)(=O)=O)cc2)cc(Cl)c1OCc1ccccc1.Cl,-70.7%
21,CCOC(=O)C1(Cc2ccc(Cl)cc2)CCN(Cc2cn(CC)nc2C)CC1,-67.7%
